Test results published in PubChem BioAssay (NCI).
About 83,000 compounds went through this panel and 20% of them were active in at least one assay; those are over-represented in the sample as a whole.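 96-well plates, one dose, 48 hours. Percent growth reported; active if below 10.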 The source made the active and inactive calls.

Legend:
Assay in all cases: NCI-60 one-dose screen, 48 h (100 = growth as untreated, 0 = no growth, -100 = all killed)
Settings in all cases: 10 µM unless noted
NCI-H23 lung = system: NCI-H23 lung
NCI-H226 lung = system: NCI-H226 lung
NCI-H322M lung = system: NCI-H322M lung
HOP-62 NSCLC = system: HOP-62 NSCLC
NCI-H460 lung = system: NCI-H460 lung
HOP-92 NSCLC = system: HOP-92 NSCLC
NCI-H522 lung = system: NCI-H522 lung
A549/ATCC NSCLC = system: A549/ATCC NSCLC
786-0 renal = system: 786-0 renal
COLO 205 colon = system: COLO 205 colon
DU-145 prostate = system: DU-145 prostate
K-562 leukemia = system: K-562 leukemia
MALME-3M melanoma = system: MALME-3M melanoma
MDA-MB-231 breast = system: MDA-MB-231 breast
RXF 393 renal = system: RXF 393 renal
SF-268 CNS = system: SF-268 CNS
SF-295 CNS = system: SF-295 CNS
SF-539 CNS = system: SF-539 CNS
UACC-257 melanoma = system: UACC-257 melanoma
M14 melanoma = system: M14 melanoma

Measured: growth

COc1ccc(C2(SCCNCc3cc(N(C)C)ccn3)c3ccccc3C=Cc3ccccc32)cc1
inactive: NCI-H23 lung 13.5% | NCI-H226 lung 50.6% | NCI-H322M lung 35.1% | HOP-62 NSCLC 40% | A549/ATCC NSCLC 21.3% | 786-0 renal 23.5% | DU-145 prostate 18.1% | SF-268 CNS 28.2% | UACC-257 melanoma 41.1%
active: NCI-H460 lung -14% | HOP-92 NSCLC 0.307% | NCI-H522 lung -17.2% | COLO 205 colon -29.8% | K-562 leukemia 2.08% | MALME-3M melanoma -1.5% | MDA-MB-231 breast -29.2% | RXF 393 renal 8.16% | SF-295 CNS 1.44% | SF-539 CNS -67.7% | M14 melanoma -44.7%

Cc1ccc(C(=O)CSc2nc3ccc(F)cc3c(=O)n2-c2ccc(Cl)cc2)cc1
inactive: NCI-H23 lung 46% | NCI-H322M lung 64.8% | NCI-H460 lung 22.4% | NCI-H522 lung 63.8% | A549/ATCC NSCLC 60.9% | 786-0 renal 10.7% | COLO 205 colon 69.9% | DU-145 prostate 50.4% | K-562 leukemia 88.8% | MALME-3M melanoma 39.6% | MDA-MB-231 breast 13.7% | SF-268 CNS 28.9% | UACC-257 melanoma 70.4% | M14 melanoma 56.5%
active: NCI-H226 lung -21.9% | HOP-62 NSCLC -17.1% | HOP-92 NSCLC -2.96% | RXF 393 renal -10.6% | SF-295 CNS 4.69% | SF-539 CNS 2.03%

O=C(N=Nc1c(O)[nH]c2ccc([N+](=O)[O-])cc12)c1ccc2nc(-c3ccccc3)[nH]c2c1
active: SF-539 CNS 6.74%
inactive: NCI-H23 lung 64.7% | NCI-H226 lung 60.1% | NCI-H322M lung 104% | HOP-62 NSCLC 100% | NCI-H460 lung 100% | HOP-92 NSCLC 30.8% | NCI-H522 lung 17.8% | A549/ATCC NSCLC 106% | 786-0 renal 91.4% | COLO 205 colon 28.4% | DU-145 prostate 57.9% | K-562 leukemia 48.1% | MALME-3M melanoma 30.7% | MDA-MB-231 breast 59.5% | RXF 393 renal 74.6% | SF-268 CNS 53.3% | SF-295 CNS 102% | UACC-257 melanoma 84.6% | M14 melanoma 83.8%

S=C(NCCc1ccccc1)Nc1ccc(OCc2nc3ccccc3[nH]2)cc1
inactive: NCI-H23 lung 104% | NCI-H226 lung 108% | NCI-H322M lung 100% | HOP-62 NSCLC 103% | NCI-H460 lung 108% | HOP-92 NSCLC 100% | NCI-H522 lung 101% | A549/ATCC NSCLC 101% | 786-0 renal 105% | COLO 205 colon 109% | DU-145 prostate 110% | K-562 leukemia 101% | MALME-3M melanoma 102% | MDA-MB-231 breast 109% | RXF 393 renal 122% | SF-268 CNS 100% | SF-295 CNS 104% | SF-539 CNS 102% | UACC-257 melanoma 99.1% | M14 melanoma 95.9%

Clc1cccc(-c2ccc(OCCCN3CCN(c4ccncc4)CC3)cc2)c1
active: HOP-62 NSCLC -49.1% | NCI-H460 lung -67.5% | HOP-92 NSCLC -1.12% | NCI-H522 lung -4.23% | A549/ATCC NSCLC -11.9% | 786-0 renal -79.5% | COLO 205 colon -86.1% | K-562 leukemia -50.3% | MALME-3M melanoma -87% | MDA-MB-231 breast -83.4% | RXF 393 renal -67.1% | SF-295 CNS -80.8% | SF-539 CNS -81.2% | M14 melanoma -64.8%
inactive: NCI-H23 lung 19.1% | NCI-H226 lung 41.3% | NCI-H322M lung 53.4% | DU-145 prostate 35.2% | SF-268 CNS 33.1% | UACC-257 melanoma 25.1%

CC(=O)Nc1ccc(C(=O)NC(=S)Nc2ccc(S(N)(=O)=O)cc2)cc1
inactive: NCI-H23 lung 94.4% | NCI-H226 lung 81.9% | NCI-H322M lung 92.4% | HOP-62 NSCLC 90.8% | NCI-H460 lung 102% | HOP-92 NSCLC 95.4% | NCI-H522 lung 73.7% | A549/ATCC NSCLC 99.2% | 786-0 renal 95.5% | COLO 205 colon 105% | DU-145 prostate 105% | K-562 leukemia 86.6% | MALME-3M melanoma 89.9% | MDA-MB-231 breast 99.3% | RXF 393 renal 93.2% | SF-268 CNS 97.1% | SF-295 CNS 102% | SF-539 CNS 90.7% | UACC-257 melanoma 95.2% | M14 melanoma 93.6%

O=C1NC(=O)c2c1c1c3cc(Br)ccc3[nH]c1c1oc3ccc(F)cc3c21
inactive: A549/ATCC NSCLC 53.5% | COLO 205 colon 30.1% | UACC-257 melanoma 48.4% | M14 melanoma 20%
active: NCI-H23 lung -23.6% | NCI-H226 lung -0.591% | NCI-H322M lung -11.8% | HOP-62 NSCLC -42% | NCI-H460 lung -82.6% | HOP-92 NSCLC -53.2% | NCI-H522 lung -61.6% | 786-0 renal -40.8% | DU-145 prostate -31.5% | K-562 leukemia 4.29% | MALME-3M melanoma -31.1% | MDA-MB-231 breast -25.3% | RXF 393 renal -47.7% | SF-268 CNS -22.6% | SF-295 CNS -64.3% | SF-539 CNS -68.5%

Nc1nnc(-c2c[nH]c3ncc(Br)cc23)c(-c2c[nH]c3ccc(F)cc23)n1
inactive: NCI-H23 lung 33.3% | NCI-H226 lung 50.2% | NCI-H322M lung 50.5% | HOP-62 NSCLC 46.6% | NCI-H460 lung 25.7% | HOP-92 NSCLC 72.9% | NCI-H522 lung 50.5% | A549/ATCC NSCLC 40.7% | 786-0 renal 39.2% | COLO 205 colon 16.2% | DU-145 prostate 44% | K-562 leukemia 23% | MALME-3M melanoma 13.7% | MDA-MB-231 breast 51.6% | RXF 393 renal 40.9% | SF-268 CNS 49% | SF-295 CNS 35.1% | SF-539 CNS 34.8% | UACC-257 melanoma 44.9% | M14 melanoma 23.4%
